The text below walks through data of the supplement of paper PMC10498489.

Screen size: about 2,300 compounds; about 330 (14%) showed activity.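 Rule for the calls: active = median modified Z-score above 1.96; inactive = 1.96 or below.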 Not all results are given here.

In this assay the test system is HepG2 Srxn1-GFP reporter cells (+30 nM CDDO-Me). Nature of the assay: Srxn1-GFP intensity median modified Z-score relative to plate median; higher = stronger NRF2 / oxidative stress reporter activation, active = hit call of the paper. The note with it: 10 µM; exposure time: 24h. In outline: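 Per-cell cytoplasmic GFP was measured on confocal images of formaldehyde-fixed, Hoechst-stained HepG2 Srxn1-GFP BAC reporter cells, excluding images with fewer than 100 cells. Before this, the cells (20,000 per well, 96-well plates) were co-exposed for 24 h to compound at 10 μM and an NRF2 activator at 30 nM with ≤0.1% DMSO, in three replicate plates. Each value is the median over replicates of the per-plate modified Z-score of GFP intensity. That score was scaled with 1.4826 × median absolute deviation.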
For `CCC(N)C12CC3CC(CC(C3)C1)C2` (stereo unspecified), the “Srxn1-GFP intensity median modified Z-score” value was 0.333 (inactive).

For `COc1cc(OC)c(C(=O)CCCN2CCCC2)c(OC)c1` [euspeclibcmpd1235], the “Srxn1-GFP intensity median modified Z-score” value is -0.587 (inactive).

For `COc1cc2oc3cc(OC)c(OC)c(C=CC(C)C)c3c(=O)c2c(O)c1CC=C(C)C` [euspeclibcmpd1769], the “Srxn1-GFP intensity median modified Z-score” value was -0.34 (inactive).

Turning to `CCN1CCN(C(=O)NC(C(=O)NC2C(=O)N3C2SC(C)(C)[C@@H]3C(=O)O)c2ccccc2)C(=O)C1=O` (stereo partly specified) [euspeclibcmpd2069], the “Srxn1-GFP intensity median modified Z-score” value was 0 (inactive).

Consider `CC1CN(c2c(F)c(N)c3c(=O)c(C(=O)O)cn(C4CC4)c3c2F)C[C@H](C)N1` (stereo partly specified) [euspeclibcmpd471], for which the “Srxn1-GFP intensity median modified Z-score” value was -0.142 (inactive).

For the molecule `C=C(C)[C@@H]1CC[C@]2(C(=O)O)CC[C@]3(C)[C@H](CCC4[C@@]5(C)CC[C@H](O)C(C)(C)C5CC[C@]43C)[C@@H]12` (stereo partly specified) [euspeclibcmpd1473], the “Srxn1-GFP intensity median modified Z-score” value was -0.366 (inactive).

For `NC(=O)NCCCC(N)C(=O)O` (stereo unspecified) [euspeclibcmpd1533], the “Srxn1-GFP intensity median modified Z-score” value was -0.136 (inactive).

Take `CC(=O)OC1CCC23CC1(C)CCC2C(C)(C)CC3OC(C)=O` (stereo unspecified) [euspeclibcmpd1983]: the “Srxn1-GFP intensity median modified Z-score” value is 0.679 (inactive).

Regarding `CCOc1ccc2[nH]c3cc(N)ccc3c(=N)c2c1` [euspeclibcmpd1203], the “Srxn1-GFP intensity median modified Z-score” value is 63.5 (active).

On to `O=C(O)CCc1nc2ccccc2[nH]1` [euspeclibcmpd1271], for which the “Srxn1-GFP intensity median modified Z-score” value was -0.404 (inactive).

Consider `CC(=O)OCC(=O)[C@@]1(O)CC[C@H]2[C@@H]3CCC4=CC(=O)CC[C@]4(C)[C@H]3C(=O)C[C@]21C`, for which the “Srxn1-GFP intensity median modified Z-score” value was 0.314 (inactive).

As to `CC(C)=CCC/C(C)=C/CO` [euspeclibcmpd1453], the “Srxn1-GFP intensity median modified Z-score” value is 2.94 (active).

As for `N#CC(c1ccc(Cl)cc1)c1c(Cl)cc(-n2ncc(=O)[nH]c2=O)cc1Cl` (stereo unspecified) [euspeclibcmpd478], the “Srxn1-GFP intensity median modified Z-score” value was 15 (active).

Turning to `CC(C)(ON=C(C(=O)NC1C(=O)N2C(C(=O)O)=C(C[n+]3ccccc3)CSC12)c1csc(=N)[nH]1)C(=O)O` (stereo unspecified) [euspeclibcmpd603], the “Srxn1-GFP intensity median modified Z-score” value was -0.205 (inactive).

Regarding `CCN(CC)CCOc1ccc2c(c1)C(=O)c1cc(OCCN(CC)CC)ccc1-2` [euspeclibcmpd940], the “Srxn1-GFP intensity median modified Z-score” value was 5.93 (active).

Turning to `C=CCCCCCCCCC(=O)O` [euspeclibcmpd2049], the “Srxn1-GFP intensity median modified Z-score” value was 0.331 (inactive).

Consider `N=c1[nH]c(=O)c2c(CCc3ccc(C(=O)NC(CCC(=O)O)C(=O)O)cc3)c[nH]c2[nH]1` (stereo unspecified) [euspeclibcmpd2345], for which the “Srxn1-GFP intensity median modified Z-score” value is -0.108 (inactive).

As for `COc1ccc(-c2coc3c4c(c(CC=C(C)C)c(OC)c3c2=O)OC(C)(C)C=C4)cc1OC` [euspeclibcmpd2197], the “Srxn1-GFP intensity median modified Z-score” value is -0.274 (inactive).

As for `CCN(CC)CCOCCOC(=O)C1(c2ccccc2)CCCC1` [euspeclibcmpd389], the “Srxn1-GFP intensity median modified Z-score” value is -0.0174 (inactive).

Take `C[C@H]1CC2C3CC=C4CC(=O)C=C[C@]4(C)[C@@]3(F)[C@@H](O)C[C@]2(C)[C@@]1(O)C(=O)COP(=O)(O)O` (stereo partly drawn) [euspeclibcmpd2288]: the “Srxn1-GFP intensity median modified Z-score” value is -0.294 (inactive).

Consider `CC1(C)O[C@@H]2CC3C4CC=C5CC(=O)C=C[C@]5(C)C4[C@@H](O)C[C@]3(C)[C@]2(C(=O)CO)O1` (stereo partly specified) [euspeclibcmpd859], for which the “Srxn1-GFP intensity median modified Z-score” value was -0.247 (inactive).

With `NCCC(=O)NC(Cc1c[nH]cn1)C(=O)O` (stereo unspecified) [euspeclibcmpd1431], the “Srxn1-GFP intensity median modified Z-score” value was -0.178 (inactive).

On to `C[C@]12CCC3c4ccc(OC(=O)c5ccccc5)cc4CCC3C1CCC2=O` (stereo partly specified) [euspeclibcmpd2153], for which the “Srxn1-GFP intensity median modified Z-score” value was -0.646 (inactive).

On to `O=c1cc(-c2ccccc2O)oc2cc(O)ccc12` [euspeclibcmpd1982], for which the “Srxn1-GFP intensity median modified Z-score” value is -0.161 (inactive).

`CC(C)=CCCC(C)C1CC[C@@]2(C)C3=C(CC[C@]12C)C1(C)CC[C@H](O)C(C)(C)C1CC3` (stereo partly specified) [euspeclibcmpd2336]: the “Srxn1-GFP intensity median modified Z-score” value was 0.013 (inactive).

For the molecule `CSc1nc2cc(Cl)c(Oc3cccc(Cl)c3Cl)cc2[nH]1` [euspeclibcmpd1225], the “Srxn1-GFP intensity median modified Z-score” value was 4.92 (active).

On to `C[C@]12CCC3c4ccc(O)cc4CCC3C1CC[C@@H]2OC(=O)CCC1CCCC1` (stereo partly specified) [euspeclibcmpd116], for which the “Srxn1-GFP intensity median modified Z-score” value is -0.256 (inactive).

Regarding `CN1CCC[C@H]1c1cccnc1` [euspeclibcmpd957], the “Srxn1-GFP intensity median modified Z-score” value was 8.21 (active).

For the molecule `O=C(O)CCCCC1CCSS1` (stereo unspecified) [euspeclibcmpd1157], the “Srxn1-GFP intensity median modified Z-score” value was 0.0225 (inactive).

In the case of `C[C@@H]1O[C@@H](OC[C@H]2OC(Oc3c(-c4ccc(O)c(O)c4)oc4cc(O)cc(O)c4c3=O)[C@H](O)[C@@H](O)[C@@H]2O)[C@H](O)[C@H](O)[C@H]1O` (stereo partly specified) [euspeclibcmpd2149], the “Srxn1-GFP intensity median modified Z-score” value was -0.139 (inactive).

On to `O=C(O)C(O)C(O)C(O)C(O)C(=O)O` (stereo not drawn) [euspeclibcmpd2053], for which the “Srxn1-GFP intensity median modified Z-score” value was -0.466 (inactive).

On to `N=c1ccn2c(n1)O[C@@H]1[C@@H](O)[C@H](CO)O[C@@H]12` [euspeclibcmpd1164], for which the “Srxn1-GFP intensity median modified Z-score” value is 0.441 (inactive).

With `O=C(O)c1cc(O)c2c(O)c3c(OC4OC(CO)C(O)C(O)C4O)cccc3c(-c3c4cc(C(=O)O)cc(O)c4c(O)c4c(OC5OC(CO)C(O)C(O)C5O)cccc34)c2c1` (stereo unspecified) [euspeclibcmpd1934], the “Srxn1-GFP intensity median modified Z-score” value is -0.281 (inactive).

Turning to `CC1(C)O[C@@H]2CC3C4CC(F)=C5CC(=O)C=C[C@]5(C)[C@@]4(F)[C@@H](O)C[C@]3(C)[C@]2(C(=O)CO)O1` (stereo partly specified) [euspeclibcmpd129], the “Srxn1-GFP intensity median modified Z-score” value is 0.0501 (inactive).

In the case of `COc1cc(=NS(=O)(=O)c2ccc(N)cc2)[nH]c(OC)n1` [euspeclibcmpd399], the “Srxn1-GFP intensity median modified Z-score” value is -0.451 (inactive).

Consider `Oc1ccc(Cl)c2cccnc12` [euspeclibcmpd72], for which the “Srxn1-GFP intensity median modified Z-score” value was -1.02 (inactive).

As for `CCC(C)[C@H]1O[C@]2(C=C[C@@H]1C)C[C@@H]1C[C@@H](C/C=C(\C)[C@@H](OC3C[C@H](OC)C(O[C@H]4C[C@H](OC)[C@@H](NC(C)=O)[C@H](C)O4)[C@H](C)O3)[C@@H](C)/C=C/C=C3\CO[C@@H]4[C@H](O)C(C)=CC(C(=O)O1)[C@]34O)O2` (stereo partly specified) [euspeclibcmpd495], the “Srxn1-GFP intensity median modified Z-score” value was 0.588 (inactive).

In the case of `CCN(CC)CCCC(C)N=c1c2ccc(Cl)cc2[nH]c2ccc(OC)cc12` (stereo unspecified) [euspeclibcmpd261], the “Srxn1-GFP intensity median modified Z-score” value was 19.2 (active).

With `CC=CC1=C(C(=O)O)N2C(=O)C(NC(=O)C(N)c3ccc(O)cc3)C2SC1` (stereo unspecified) [euspeclibcmpd754], the “Srxn1-GFP intensity median modified Z-score” value is 0.0492 (inactive).

For the molecule `CN1C(C(=O)N=c2cccc[nH]2)C(=O)c2ccccc2S1(=O)=O` (stereo unspecified) [euspeclibcmpd238], the “Srxn1-GFP intensity median modified Z-score” value was -0.406 (inactive).

For `CCN(CC)CCOC(=O)C(c1ccccc1)C1CCCCC1` (stereo not drawn) [euspeclibcmpd1055], the “Srxn1-GFP intensity median modified Z-score” value was 0.0961 (inactive).

As for `CC(C)C1=CC2=CCC3[C@](C)(CCC[C@]3(C)C(=O)O)C2CC1` (stereo partly specified) [euspeclibcmpd1332], the “Srxn1-GFP intensity median modified Z-score” value was -0.234 (inactive).

Regarding `Oc1c(C2=CC[C@@H](c3ccc(Cl)cc3)CC2)c(O)c2ccccc2c1O` [euspeclibcmpd664], the “Srxn1-GFP intensity median modified Z-score” value was 37.9 (active).

`CC=C(C1=CC(=O)C(OC)=CC1=O)c1ccccc1` [euspeclibcmpd1693]: the “Srxn1-GFP intensity median modified Z-score” value is 3.26 (active).

With `Cc1c2oc3c(C)ccc(C(=O)OC(C)C4NC(=O)C(C(C)C)N(C)C(=O)CN(C)C(=O)C5CCCN5C(=O)C(C(C)C)NC4=O)c3[nH]c-2c(C(=O)OC(C)C2NC(=O)C(C(C)C)N(C)C(=O)CN(C)C(=O)C3CCCN3C(=O)C(C(C)C)NC2=O)c(=N)c1=O` (stereo unspecified) [euspeclibcmpd955], the “Srxn1-GFP intensity median modified Z-score” value is -2.39 (inactive).

For `CN(C)c1cc(NC(=O)CNC(C)(C)C)c(O)c2c1C[C@H]1C[C@H]3[C@H](N(C)C)C(=O)C(C(N)=O)C(=O)[C@@]3(O)C(=O)C1C2=O` (stereo partly specified) [euspeclibcmpd1297], the “Srxn1-GFP intensity median modified Z-score” value is -0.316 (inactive).

Take `CC(C)c1c(O)ccc2c1CCC1C(C)(C)CCC[C@]21C` (stereo partly specified) [euspeclibcmpd1572]: the “Srxn1-GFP intensity median modified Z-score” value was 8.09 (active).

Take `COc1ccc2c(=O)cc(-c3ccccc3OC)oc2c1` [euspeclibcmpd2182]: the “Srxn1-GFP intensity median modified Z-score” value was 0.253 (inactive).

Consider `CCN(CC)C(=O)C(C#N)=Cc1cc(O)c(O)c([N+](=O)[O-])c1` [euspeclibcmpd861], for which the “Srxn1-GFP intensity median modified Z-score” value was -0.942 (inactive).

For the molecule `CC(C=CC1(O)C(C)=CC(=O)CC1(C)C)=CC(=O)O` (stereo unspecified) [euspeclibcmpd1542], the “Srxn1-GFP intensity median modified Z-score” value is 0.012 (inactive).

As to `O=C(O)C1CSCN1` (stereo unspecified) [euspeclibcmpd1135], the “Srxn1-GFP intensity median modified Z-score” value is -0.116 (inactive).

With `CNCCCN1c2ccccc2CCc2ccccc21` [euspeclibcmpd86], the “Srxn1-GFP intensity median modified Z-score” value was 1.22 (inactive).

As for `CC(C)c1nc(CN(C)C(=O)NC(C(=O)N[C@@H](Cc2ccccc2)C[C@H](O)[C@H](Cc2ccccc2)NC(=O)OCc2cncs2)C(C)C)cs1` (stereo partly drawn) [euspeclibcmpd486], the “Srxn1-GFP intensity median modified Z-score” value is 0.333 (inactive).

As to `C[C@]12C=CC(=O)CC1=CCC1C2[C@@H](O)C[C@@]2(C)C1CC[C@]2(O)C(=O)COP(=O)(O)O` (stereo partly specified) [euspeclibcmpd2287], the “Srxn1-GFP intensity median modified Z-score” value was 0.582 (inactive).

On to `CCCCNC(=O)c1ccc(NC(C)=O)cc1`, for which the “Srxn1-GFP intensity median modified Z-score” value was 0.99 (inactive).

Turning to `CC(C)=CC1C(C(=O)O)C1(C)C` (stereo unspecified) [euspeclibcmpd2019], the “Srxn1-GFP intensity median modified Z-score” value was 0.889 (inactive).
